Screening results: PubChem BioAssay, National Center for Advancing Translational Sciences (NCATS)
TrxR1 substrate – is turned over as a substrate by rat TrxR1; O89049; purified TrxR1 substrate turnover, NADPH consumption readout; Potency, µM (series often up to 114 µM); 390,000 tested, 0.01% active; AID 588456; also: nearly all actives have a fitted effect of over 50% in size
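Rat TrxR1, dispensed at 90 nM, was prereduced with 400 uM NADPH (final) for 5 min at ~22 deg C, then incubated with compound 15 min before 400 uM selenite. A first-read NADPH fluorescence drop versus no-compound background flagged substrates.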
GLS inh – glutaminase GLS (human) inhibition; O94925; GLS enzymatic activity, qHTS titration; Potency, µM (top dose mostly 45.5 µM), hits mostly inhibitors; 410,000 tested, 0.21% active
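Read-out is an Amplex red fluorescence increase coupled through glutamate oxidase and HRP, measured before and after 30 min room-temperature incubation. hKGA is in 45 mM KH2PO4 (pH 8.2) with 0.02% Tween-20; glutamine added as 1mM solution.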
KAT2A inh – inhibitors of human GCN5L2 histone acetyltransferase. GCN5L2 HAT assay, ThioGlo1 CoA-SH fluorescence. Potency, µM (doses to about 58.9 µM), usual class: inhibitors. 390,000 tested, 0.21% active. AID 504327
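Free CoA generated was detected with ThioGlo1 (50uM) fluorescence at Ex340nm/Em540nm, read immediately and after 20 min at room temperature. Enzyme, 20 nM in HEPES pH 7.5 buffer, saw compounds 15 min before adding 75uM H3(1-25) peptide and 70uM acetyl-CoA.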
VDR inhibitor – vitamin D3 receptor (human) inhibition; VDR-SRC2-3 peptide fluorescence polarization, 2 h; 400,000 tested, 0.93% active; Potency, µM, usual class: inhibitors
Target sequence (P11473 whole entry, looked up): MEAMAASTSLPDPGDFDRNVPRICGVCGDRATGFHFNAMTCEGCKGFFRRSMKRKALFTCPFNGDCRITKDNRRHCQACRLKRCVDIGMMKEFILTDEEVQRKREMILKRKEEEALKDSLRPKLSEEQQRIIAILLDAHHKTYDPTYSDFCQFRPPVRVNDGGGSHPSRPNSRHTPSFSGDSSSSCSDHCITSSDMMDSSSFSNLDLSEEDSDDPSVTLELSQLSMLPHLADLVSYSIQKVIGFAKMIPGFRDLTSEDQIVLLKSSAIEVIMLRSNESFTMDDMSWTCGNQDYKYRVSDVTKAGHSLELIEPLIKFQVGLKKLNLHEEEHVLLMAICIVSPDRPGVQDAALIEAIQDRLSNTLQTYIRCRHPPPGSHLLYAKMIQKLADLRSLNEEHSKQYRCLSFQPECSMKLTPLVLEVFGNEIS
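Fluorescence polarization assay of small-molecule disruption of VDR binding to coregulator peptide SRC2-3. Compounds and controls pin-transferred, then read after 2 h incubation at ambient room temperature.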
TrxR1 inh – rat TrxR1 inhibition; 390,000 tested, 1% active; O89049; recombinant rTrxR1, NADPH fluorescence consumption, selenite substrate; AID 588453; Potency, µM (highest dose often 114 µM), most hits filed as inhibitors; also: nearly all actives have a fitted effect of over 65% in size
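Rat TrxR1 (90 nM in the dispensed reagent) was pre-reduced with 400 uM NADPH for 5 min at room temperature, then incubated with compound for 15 min. After 400 uM selenite was added, NADPH fluorescence (Ex 340/Em 450 nm) was followed for 8 min.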
Sfp inh – blocks B. subtilis Sfp PPTase activity | Q9F4F7 | Biochemical Sfp PPTase activity, qHTS | Potency, µM, most hits filed as inhibitors | 310,000 tested, 3.5% active | AID 1490;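 also: the enzyme is Sfp with the accession as filed and its product quenches rhodamine fluorescence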
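Compounds were incubated with enzyme (final 15 nM) for 15 min at room temperature before substrate addition started the reaction. Fluorescence at 525 nm excitation, 598 nm emission was recorded immediately and after 30 minutes.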
Numbers stand for hits; . = inactive; ? = inconclusive; / = not tested or not shown; ! = a repeat was not active; [ ] = another dose, or the depositor's remark. Most compounds without a hit are left out; they make up all but 3.8% or so of the library. Calls follow the shape of the dose curve; as a rule, active = well fitted curve in the direction sought with a large enough effect; inconclusive = small, poorly fitted or top-dose-only effect, or another doubt; inactive = no such curve, though single readings can be large; an effect the other way counts as inactive or inconclusive.

SMILES	TrxR1 substrate	GLS inh	KAT2A inh	VDR inhibitor	TrxR1 inh	Sfp inh
CCOc1ccc(NC(=O)CN2C(=O)/C(=C3\SC(=S)N(C4CCS(=O)(=O)C4)C3=O)c3ccccc32)cc1 (stereo not drawn)	.	.	.	.	.	56.2µM
CCCC(c1nnnn1C(C)(C)C)N1CCN(Cc2ccccc2OC)CC1 (stereo not drawn)	.	.	.	.	.	56µM
C/C(=N\Nc1cccc2cccnc12)c1ccc(C)cc1	.	.	.	.	.	?
c1ccc(Nc2ncnc3ccc(-c4ccoc4)cc23)cc1	/	/	?	32µM	/	.
COC(=O)c1sccc1NC(=O)/C=C/c1c(Cl)cccc1Cl	.	.	.	.	.	40µM
Cc1cc(C)n(CCc2nc(-c3cc4ccccc4o3)cs2)n1	.	.	.	.	.	.
CC(=O)Nc1sc(-c2ccccc2)nc1-c1ccccc1	.	.	.	.	.	.
COc1cc(OC)cc(C(=O)NCC(=O)N2CCN(c3ccc(O)cc3)CC2)c1	.	?	.	.	.	56µM
Cc1ccc(C(=O)Nc2cc(Cl)ccc2Oc2ccccc2)cc1[N+](=O)[O-]	.	.	.	.	.	.
O=C1OCCC1Sc1nnc(-c2ccccc2Br)n1Cc1ccccc1 (stereo not drawn)	.	.	.	.	.	.
Cc1cc(=O)[nH]c(N/N=C/c2ccc(O)c(O)c2)n1	.	12.6µM	.	.	.	?
O=C(CSc1nnc(-c2ccco2)n1CC1CCCO1)c1ccc(F)cc1 (stereo not drawn)	.	?	.	.	15.8µM	50.1µM
CC(C)c1cc(NC(=O)CCl)on1	.	.	.	.	50.1µM	.
Cc1ccccc1C1CC(=O)Oc2ccc(O)cc21 (stereo not drawn)	/	/	.	?	/	126µM
COc1ccc(N=c2sc3ccccc3n2C)cc1	.	.	.	.	.	.
NNc1ccc2c(C(F)(F)F)cc(C(F)(F)F)nc2n1	.	.	.	.	.	56µM
C/C(=N\NC(=O)c1ccc2c(c1)OCO2)c1ccc2c(c1)OCO2	.	.	.	.	.	.
Cc1cc(Cl)ccc1OCC(=O)OCC(=O)Nc1ccc(Cl)cn1	/	.	/	/	/	/
CCOC(=O)C(=O)Nc1sc(C(=O)N2CCOCC2)c(C)c1C#N	.	.	.	.	.	.
CN(C)/C=C1\C(=O)Nc2ccccc21	.	.	.	.	.	.
N=c1c2c(-c3ccccc3)c(-c3ccccc3)n(Cc3ccco3)c2ncn1Cc1ccccc1	.	.	?	.	.	22.4µM
Cc1ccc(NC(=O)NC(=O)CN2CCN(c3ccc(O)cc3)CC2)c(C)c1	.	.	.	.	.	50µM
Cc1c(Cl)cccc1NC(=S)N(CCCN1CCOCC1)Cc1cccs1	.	.	.	.	.	.
CC1CCN(c2[nH]c(=S)c(C#N)c3c2CCCC3)CC1	.	.	.	.	.	32µM
Cc1ccc(/C=C2\SC(=S)N(C3CCS(=O)(=O)C3)C2=O)o1 (stereo not drawn)	.	?	.	.	15.8µM	50.1µM
SMILES	TrxR1 substrate	GLS inh	KAT2A inh	VDR inhibitor	TrxR1 inh	Sfp inh
CC(=O)Oc1ccc(N2C(=O)C3C4C=CC(O4)C3C2=O)cc1 (stereo not drawn)	.	.	.	.	5.62µM	35.5µM
CCOc1ccccc1NC(=O)C(NCCc1ccc(OC)cc1)c1ccccc1 (stereo not drawn)	.	.	.	.	.	?
CN(Cc1ccco1)c1ncncc1-c1cccc(C#N)c1	/	/	.	?	/	.
Cc1ccc(NC(=O)c2nc(S(=O)(=O)Cc3ccc(F)cc3)ncc2Cl)cc1C	.	.	.	.	2.8µM	/
CN1CCN(Cc2cc(COCc3ccccc3)c3cccnc3c2O)CC1	.	3.98µM	.	?	?	.
CN(C(=S)NC(=O)Cc1ccccc1)c1ccccc1	.	.	.	.	.	17.8µM
Cc1ccc(SC2=C(N(C)C)C(=O)c3ccccc3C2=O)cc1	.	.	/	?	7.9µM	/
COc1ccc(Cc2nn3c(Cn4nnc5ccccc54)nnc3s2)cc1	.	.	.	?	.	16µM
COC(=O)C/C=C\[C@@H](C)[C@@H](/C=N\OCC[C@@H]1C=C[C@H](OC(C)=O)[C@H](COC(C)=O)O1)OC	/	/	/	/	/	1µM
O=c1cc(O)nc(-c2ccccc2)s1	.	.	.	.	.	13µM
N#Cc1cc2c(nc1SCc1ccncc1)CCC2	.	.	.	.	.	50µM
